CYP2C19 act = cytochrome P450 2C19 (human) activation. 96,000 tested, under 10 active. activation factor at 5 µM. recombinant CYP2C19, luciferin-H EGE luminescence; active compounds read high; 0 = fully inhibited enzyme, 1 = untreated enzyme. P33261;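 active means activation factor of at least 2 at 5 µM in the primary screen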;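 further: 0 = wells with 2.5 mM tranylcypromine and 1 = vehicle-only wells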
sEH inhibitor = blocks human soluble epoxide hydrolase activity; hit rate 0.34% among 91,000; inhibition, % at 2 µM; P34913; recombinant human sEH enzymatic activity assay; in the data active means inhibition above about 80%
sEH act = increases human soluble epoxide hydrolase activity; P34913; purified human sEH enzymatic activity, activator screen; activation, % at 2 µM; hit rate 0.04% among 91,000; AID 717; in the data active means activation above about 37%
CYP2C9 act = increases human cytochrome P450 2C9 activity; P11712; recombinant CYP2C9, luciferin-H conversion, luminescence; active compounds read high; factor 1 = untreated enzyme, 0 = blocked; activation factor at 5 µM; hit rate 1.4% among 96,000;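 active means activation factor of 2 or more for CYP2C9 at a 5 µM dose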;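 further: 0 = sulfaphenazole-blocked wells and 1 = vehicle-only wells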
Target sequence (P11712 whole entry, looked up): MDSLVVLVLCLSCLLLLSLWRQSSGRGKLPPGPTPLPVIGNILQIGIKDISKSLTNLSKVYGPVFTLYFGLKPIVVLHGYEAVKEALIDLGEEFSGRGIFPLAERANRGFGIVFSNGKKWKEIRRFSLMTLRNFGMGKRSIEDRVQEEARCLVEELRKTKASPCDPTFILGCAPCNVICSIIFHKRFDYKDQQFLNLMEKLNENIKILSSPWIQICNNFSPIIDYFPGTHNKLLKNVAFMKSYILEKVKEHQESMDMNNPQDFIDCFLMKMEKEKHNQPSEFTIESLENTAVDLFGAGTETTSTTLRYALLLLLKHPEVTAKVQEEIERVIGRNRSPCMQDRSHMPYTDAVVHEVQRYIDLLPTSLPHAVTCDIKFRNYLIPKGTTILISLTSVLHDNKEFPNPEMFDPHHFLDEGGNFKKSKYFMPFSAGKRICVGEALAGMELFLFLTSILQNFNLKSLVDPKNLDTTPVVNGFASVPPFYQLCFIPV
CYP2C9 inh = blocks human cytochrome P450 2C9; P11712; CYP2C9 Supersomes, luciferin-H conversion, luminescence; inhibition, % at 5 µM; hit rate 20% among 96,000; AID 777;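 active means blocking of liver enzyme CYP2C9 beyond about 50% at 5 µM, limit read from the data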
CYP2C19 inh = human CYP2C19 inhibition | P33261 | CYP2C19 Supersomes, luciferin-H EGE luminescence, 30 min | inhibition, % at 5 µM | hit rate 21% among 96,000;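 active means CYP2C19 inhibition above a set limit at 5 µM in the primary screen, cut at about 50% in these data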;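 further: plate controls were negative control wells for no effect and 2.5 mM tranylcypromine positive control for full effect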
Starred values were filed as active, the others as inactive; . = no result shown. Hits are enriched below; roughly 27% of the tested compounds scored in any of these assays.

SMILES	CYP2C19 act	sEH inhibitor	sEH act	CYP2C9 act	CYP2C9 inh	CYP2C19 inh
CCOC(=O)c1c(C)n(OCc2ccccc2)c2ccc3nonc3c12	1	.	.	0.4	60*	-3
CC(C)(Oc1ccc(Cl)cc1)C(=O)NC1CCSC1=O (stereo not drawn)	.	5	-6	.	.	.
CN(C(=O)CSC1=Nc2ccccc2C2=NC(c3ccccc3)C(=O)N12)C1CCCCC1 (stereo not drawn)	0.8	14	-13	0.6	41	16
Cc1ccc(-n2c(-c3ccccc3)nnc2-c2cccs2)cc1	.	4	-4	.	.	.
N#CC1=C(N)Oc2n[nH]c(-c3ccccc3)c2C1c1cccnc1 (stereo not drawn)	0.6	.	.	0.8	23	38
c1ccc(OCc2nn3c(C4CCCCC4)nnc3s2)cc1	0.9	2	-2	0.5	51*	14
CC1=NN(C(=O)c2ccc(C)cc2)C(O)(C(F)(F)OC(F)(F)F)C1 (stereo not drawn)	0.8	-10	8	0.9	13	20
O=S(=O)(Nc1nc2ccccc2nc1NCCO)c1cccc(Cl)c1	0.8	-3	5	0	99*	16
CC(=O)NCC(=O)OCN1C(=O)c2ccccc2C1=O	.	-2	0	.	.	.
Cc1ccc(C)c(NC(=S)NC(NC(=O)Cc2ccccc2)C(Cl)(Cl)Cl)c1 (stereo not drawn)	0.5	-9	7	0.6	36	50*
CCc1nc(SCC(=O)N2CC(=O)Nc3ccccc32)c2c(C)c(C)sc2n1	1	1	2	0.9	14	4
CCCSc1nn2c(=O)c3ccccc3nc2s1	0.2	1	1	0.5	49	79*
CCc1nnc(NC(=O)CSc2nnc(CSc3nc(C)cc(C)n3)o2)s1	1	-3	3	0.8	21	2
COCC(=O)NC1CCN(C(=O)Nc2ccc(Br)cc2)CC1	1	8	-5	1.1	-12	-4
CCN(CC)S(=O)(=O)c1cccc(C(=O)N[C@H](C(=O)OCC(N)=O)C(C)C)c1	0.9	12	-11	0.7	28	9
CC1CCN(C(=S)NC(=O)C2CCCCC2)CC1	0.8	-7	6	1	4	22
CCC(=O)N1CCc2cc(S(=O)(=O)CCC(=O)Nc3cccc(F)c3)ccc21	0.9	6	-8	0.9	9	7
O=C(CCC(=O)N1CCN(c2ccccn2)CC1)Nc1nnc(C2CCCCC2)s1	0.8	.	.	0.9	10	16
Cc1ccccc1C(=O)c1ccc2c(c1)n(C)c(=O)n2C	0.2	.	.	0.3	74*	76*
CCOC(=O)c1sc2ncnc(NCC(c3cccs3)N(C)C)c2c1C (stereo not drawn)	0.4	13	-11	0.9	9	58*
CC(C)(C)C(=O)/C=C(N)/C=C/c1ccccc1	0.7	3	-3	0.8	16	28
CCOC(=O)c1c(C)c(C(=O)NCc2cccnc2)c(C)n1CC	0.3	.	.	0.4	60*	70*
CCN(CC)S(=O)(=O)c1ccc(NS(=O)(=O)c2ccc(F)cc2)cc1	1	8	-8	0.1	86*	5
Cc1ccc(Cn2c(CN3CC(C)OC(C)C3)nc3c2c(=O)[nH]c(=O)n3C)cc1 (stereo not drawn)	1	.	.	1	2	2
COC(=O)COc1ccc(S(=O)(=O)Nc2ccc(C(N)=O)cc2)cc1C	0.8	-2	1	0.5	55*	20
SMILES	CYP2C19 act	sEH inhibitor	sEH act	CYP2C9 act	CYP2C9 inh	CYP2C19 inh
CC(=O)c1cccc(NS(=O)(=O)N2CCCCC2)c1	0.4	0	3	0.8	22	60*
COC(=O)C1=C(C)NC(=O)NC1c1ccc(OCC(=O)N2CCCCC2)cc1 (stereo not drawn)	1.1	-4	3	0.9	11	-9
Cc1cc(=O)oc(C)c1C(=O)NCCN1CCOCC1	0.8	.	.	1	2	16
Cc1ccccc1CSc1nc2n(n1)C(c1cccs1)C1=C(CCCC1=O)N2 (stereo not drawn)	0.8	-9	11	0.4	58*	17
CC(C)OC(=O)C1=C(N)N2C(=O)CSC2=C(C(=O)OC(C)C)C1	0.6	-17	15	0.9	12	36
CCc1ccc(NC2=CC(=O)CC(c3ccco3)C2)cc1 (stereo not drawn)	0.5	-8	8	0.5	53*	54*
CC(=O)Nc1ccc2[nH]c3ccccc3c2c1	0.3	-8	5	0.9	10	73*
COCCCNC(=O)c1c(NC(=O)C2COc3ccccc3O2)sc2c1CCCC2 (stereo not drawn)	0.2	8	-8	0.1	92*	82*
CC(Nc1c([N+](=O)[O-])c(=O)oc2ccccc12)C(Cl)c1ccccc1 (stereo not drawn)	0	2	1	0.7	33	97*
O=S(=O)(c1cccc(C(F)(F)F)c1)N(CCCN1CCOCC1)Cc1cccs1	0.4	2	0	0.8	21	64*
COCCN=C1Sc2nc3c(C)cccc3cc2CN1Cc1ccco1	0.7	-4	3	0.4	57*	30
O=C(Oc1ccccc1Cl)c1ccc(-n2cncn2)nc1	0.1	-1	-2	0.2	78*	93*
COc1ccc(NS(=O)(=O)c2ccc(NC(=O)C3CCCO3)cc2)cc1 (stereo not drawn)	0.3	5	-7	0.3	65*	69*
C=CCNC(=O)c1onc(CSc2ccccc2C)c1C(=O)O	1	-5	11	0.5	46	4
CCCc1nc(N2CCOCC2)c(C#N)c2c1CCCC2	0.2	6	-4	0.3	72*	82*
O=S1(=O)C=C(Oc2ccc(F)cc2)c2ccccc21	0.2	4	-4	0.7	29	81*
N#CCCSc1nc(N2CCOCC2)c2c(c1C#N)CCCC2	0.1	2	2	0	97*	91*
CCC(=O)N1CCN(c2ccc(NC(=O)COc3ccccc3Cl)cc2)CC1	0.2	47	-48	0.3	71*	81*
CCOCCCNC(=O)c1ccc(CS(=O)(=O)Cc2ccc(C)cc2)o1	0.9	1	-1	0.8	18	11
Cn1c2ccccc2c2c(C(=O)N3CCN(c4ccccn4)CC3)cn(C3CCCC3)c(=O)c21	0.3	8	-8	0.1	94*	69*
CCN1CCN(S(=O)(=O)c2ccc(Br)s2)CC1	0.8	-4	10	1	-2	17
O=C(Nc1cccc(-c2nc3ccccc3[nH]2)c1)c1cccc(NC(=O)c2ccco2)c1	0.5	.	.	0.3	70*	54*
O=C(Cn1cnc2ccccc2c1=O)c1ccccc1	.	-5	8	.	.	.
CCOC(=O)CC(=O)Nc1ccc(C(=O)OCC)cc1	0.7	-3	3	0.8	25	27
O=C(C1CCN(c2ccc(N3CCOCC3)nn2)CC1)N1CCN(c2ccc(F)cc2)CC1	1	-16	17	1	4	1
CC(C)(C)C(=O)CN1CCN(C2c3ccccc3-c3ccccc32)CC1	0.6	-2	4	0.9	9	40
